For part of these data: Entries with a potency or affinity are not part of this list.

The record followed here is ChEMBL document CHEMBL3988442, “University of Dundee, Small-Polar-MMV Screening Library” (2021).

Set-up in all cases: scale not given: direction of the effect not stated beside the values
Test [1] addresses Protein translocase subunit SecA (Escherichia coli (strain K12)) (UniProt P10408). Nature of the test: Assay to Identify E. coli SecA ATPase Inhibitors. The class given is functional. The note with it: 30 µM.
Test [2] addresses T1, Ubiquitin-activating enzyme e1, putative (Leishmania donovani (strain BPK282A1)) (UniProt E9BSI1).
T1 sequence (whole entry): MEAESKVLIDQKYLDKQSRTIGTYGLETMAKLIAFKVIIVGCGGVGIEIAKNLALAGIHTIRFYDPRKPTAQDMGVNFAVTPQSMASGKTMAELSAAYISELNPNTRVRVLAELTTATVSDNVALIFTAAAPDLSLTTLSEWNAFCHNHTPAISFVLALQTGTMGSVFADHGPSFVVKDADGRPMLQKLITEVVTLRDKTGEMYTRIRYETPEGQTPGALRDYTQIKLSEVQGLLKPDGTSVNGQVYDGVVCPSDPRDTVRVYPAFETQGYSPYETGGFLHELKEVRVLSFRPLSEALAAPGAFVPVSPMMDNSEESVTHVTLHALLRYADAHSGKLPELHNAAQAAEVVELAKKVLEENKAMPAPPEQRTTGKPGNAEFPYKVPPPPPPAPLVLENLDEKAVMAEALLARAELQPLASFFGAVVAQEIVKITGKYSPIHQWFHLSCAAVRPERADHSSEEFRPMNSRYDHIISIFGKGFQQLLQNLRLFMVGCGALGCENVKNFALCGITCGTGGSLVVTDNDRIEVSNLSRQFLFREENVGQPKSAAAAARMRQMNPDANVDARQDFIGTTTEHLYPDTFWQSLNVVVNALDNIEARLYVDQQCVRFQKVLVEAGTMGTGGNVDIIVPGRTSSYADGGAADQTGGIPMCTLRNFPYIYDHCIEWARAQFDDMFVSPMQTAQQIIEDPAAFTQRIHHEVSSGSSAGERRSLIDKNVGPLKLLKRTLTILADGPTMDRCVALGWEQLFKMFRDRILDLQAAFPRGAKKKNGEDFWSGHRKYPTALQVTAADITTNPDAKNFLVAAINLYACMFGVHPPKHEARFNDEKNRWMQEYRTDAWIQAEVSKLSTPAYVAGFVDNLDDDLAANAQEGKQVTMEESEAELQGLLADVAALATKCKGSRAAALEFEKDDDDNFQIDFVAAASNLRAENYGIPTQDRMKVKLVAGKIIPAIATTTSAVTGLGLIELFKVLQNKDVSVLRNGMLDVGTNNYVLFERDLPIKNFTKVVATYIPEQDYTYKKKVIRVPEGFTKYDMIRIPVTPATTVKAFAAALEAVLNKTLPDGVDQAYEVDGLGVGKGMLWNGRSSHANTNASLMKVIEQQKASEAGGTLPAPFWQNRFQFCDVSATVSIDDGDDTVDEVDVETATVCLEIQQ
Nature of the test: Leishmania donovani Ubiquitin Activating Enzyme (LdE1). The settings on record: 30 µM. The class given is functional.

The target of test [3] is Sialic acid-binding Ig-like lectin 9 (Homo sapiens) (UniProt Q9Y336). Nature of the test: Hs-Siglec9 ALPHAscreen SOP 20170721. The note with it: 10 µM. For orientation: Alpha assays give light when donor and acceptor beads are brought close together.
The test system of another test is Trypanosoma cruzi. Nature of the test: Trypanosoma cruzi phosphomannomutase and mannose-1-phosphate guanylyltransferase assay. The class given is functional. The settings on record: 10 µM.
Test [4] deals with T2, Arginase-2, mitochondrial (Homo sapiens) (UniProt P78540).
T2 sequence (whole entry): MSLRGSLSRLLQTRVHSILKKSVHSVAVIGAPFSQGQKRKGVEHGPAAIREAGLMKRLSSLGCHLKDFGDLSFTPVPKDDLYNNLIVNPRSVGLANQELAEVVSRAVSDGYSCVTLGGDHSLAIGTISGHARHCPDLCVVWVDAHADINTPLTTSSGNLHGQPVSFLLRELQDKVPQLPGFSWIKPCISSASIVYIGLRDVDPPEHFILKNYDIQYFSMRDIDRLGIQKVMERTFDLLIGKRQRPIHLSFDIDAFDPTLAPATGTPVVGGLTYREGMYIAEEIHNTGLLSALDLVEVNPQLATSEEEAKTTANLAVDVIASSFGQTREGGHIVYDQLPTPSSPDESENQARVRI
Nature of the test: in vitro enzyme assay to detect the production of urea directly proportional to the activity of Arginase II. Note: in the data most compounds retested in dose-response had high values. The note with it: 33.3 µM. The test is classed as functional.

The target of test [5] is T3, Proteasome subunit beta (Trypanosoma cruzi) (UniProt O96673).
T3 sequence (whole entry): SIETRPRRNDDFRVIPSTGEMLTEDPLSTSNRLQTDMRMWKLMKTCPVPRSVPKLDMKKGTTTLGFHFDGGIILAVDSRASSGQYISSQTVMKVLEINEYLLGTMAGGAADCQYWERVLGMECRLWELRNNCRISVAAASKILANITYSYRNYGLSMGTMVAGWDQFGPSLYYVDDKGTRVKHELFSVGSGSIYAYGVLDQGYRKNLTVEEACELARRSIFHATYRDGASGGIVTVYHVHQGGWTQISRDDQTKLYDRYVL
Nature of the test: Trypanosoma cruzi proteasome chymotrypsin-like activity (TcProtChymo) assay. Note: in the data most compounds retested in dose-response had high values. The settings on record: 9.37 µM. The test is classed as functional.

Another test is filed under the species Homo sapiens. Nature of the test: To identify inhibition of the IFN signalling (Jak-Stat) pathway via expression of an eGFP reporter gene under the control of an IFN-stimulated response element (ISRE) containing MxA promoter. The test is classed as functional. The note with it: 30 µM. For orientation: A reporter such as luciferase makes a cellular process visible.

The target in test [6] is T4, Tyrosyl-tRNA synthetase, putative (Trypanosoma cruzi (strain CL Brener)) (UniProt Q4DSP6).
T4 sequence (whole entry): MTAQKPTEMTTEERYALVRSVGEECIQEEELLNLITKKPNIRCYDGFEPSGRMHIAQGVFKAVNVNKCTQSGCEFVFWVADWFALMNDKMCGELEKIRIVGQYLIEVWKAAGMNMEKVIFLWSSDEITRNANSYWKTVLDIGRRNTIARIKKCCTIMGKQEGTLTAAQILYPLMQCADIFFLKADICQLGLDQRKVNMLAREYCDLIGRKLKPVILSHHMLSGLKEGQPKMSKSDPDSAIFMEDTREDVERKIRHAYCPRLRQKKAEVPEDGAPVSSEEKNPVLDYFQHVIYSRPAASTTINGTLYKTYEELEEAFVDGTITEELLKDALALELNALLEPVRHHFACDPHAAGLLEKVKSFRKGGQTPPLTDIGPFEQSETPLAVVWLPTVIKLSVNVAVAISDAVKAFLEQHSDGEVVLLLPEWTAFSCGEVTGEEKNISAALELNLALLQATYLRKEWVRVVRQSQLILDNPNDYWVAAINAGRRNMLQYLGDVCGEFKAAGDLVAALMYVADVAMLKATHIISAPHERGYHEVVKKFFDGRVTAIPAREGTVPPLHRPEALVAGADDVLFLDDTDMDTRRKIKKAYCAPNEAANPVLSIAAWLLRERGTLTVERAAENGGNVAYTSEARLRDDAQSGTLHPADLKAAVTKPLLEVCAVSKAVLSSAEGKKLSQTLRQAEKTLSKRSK
Nature of the test: Trypanosoma cruzi tyrosyl tRNA synthetase (TcYRS) _High Tyrosine SOP. Note: in the data most compounds retested in dose-response had high values. The class given is functional. The settings on record: 30 µM.

The target of test [7] is T4, Tyrosyl-tRNA synthetase, putative (Trypanosoma cruzi (strain CL Brener)). Nature of the test: Trypanosoma cruzi tyrosyl tRNA synthetase (TcYRS) SOP. The class given is functional. The note with it: 30 µM.
For test [8], the target named is Chromo domain-containing protein 1 (Saccharomyces cerevisiae (strain ATCC 204508 / S288c) (Baker's yeast)) (UniProt P32657). Nature of the test: ScCHD-1 Enzyme Inhibition Assay. Note: in the data most compounds retested in dose-response had high values. The settings on record: 30 µM. The test is classed as functional.
Chromo domain-containing protein 1 (Saccharomyces cerevisiae (strain ATCC 204508 / S288c) (Baker's yeast)), sequence (P32657 whole entry, the tested form may be a part): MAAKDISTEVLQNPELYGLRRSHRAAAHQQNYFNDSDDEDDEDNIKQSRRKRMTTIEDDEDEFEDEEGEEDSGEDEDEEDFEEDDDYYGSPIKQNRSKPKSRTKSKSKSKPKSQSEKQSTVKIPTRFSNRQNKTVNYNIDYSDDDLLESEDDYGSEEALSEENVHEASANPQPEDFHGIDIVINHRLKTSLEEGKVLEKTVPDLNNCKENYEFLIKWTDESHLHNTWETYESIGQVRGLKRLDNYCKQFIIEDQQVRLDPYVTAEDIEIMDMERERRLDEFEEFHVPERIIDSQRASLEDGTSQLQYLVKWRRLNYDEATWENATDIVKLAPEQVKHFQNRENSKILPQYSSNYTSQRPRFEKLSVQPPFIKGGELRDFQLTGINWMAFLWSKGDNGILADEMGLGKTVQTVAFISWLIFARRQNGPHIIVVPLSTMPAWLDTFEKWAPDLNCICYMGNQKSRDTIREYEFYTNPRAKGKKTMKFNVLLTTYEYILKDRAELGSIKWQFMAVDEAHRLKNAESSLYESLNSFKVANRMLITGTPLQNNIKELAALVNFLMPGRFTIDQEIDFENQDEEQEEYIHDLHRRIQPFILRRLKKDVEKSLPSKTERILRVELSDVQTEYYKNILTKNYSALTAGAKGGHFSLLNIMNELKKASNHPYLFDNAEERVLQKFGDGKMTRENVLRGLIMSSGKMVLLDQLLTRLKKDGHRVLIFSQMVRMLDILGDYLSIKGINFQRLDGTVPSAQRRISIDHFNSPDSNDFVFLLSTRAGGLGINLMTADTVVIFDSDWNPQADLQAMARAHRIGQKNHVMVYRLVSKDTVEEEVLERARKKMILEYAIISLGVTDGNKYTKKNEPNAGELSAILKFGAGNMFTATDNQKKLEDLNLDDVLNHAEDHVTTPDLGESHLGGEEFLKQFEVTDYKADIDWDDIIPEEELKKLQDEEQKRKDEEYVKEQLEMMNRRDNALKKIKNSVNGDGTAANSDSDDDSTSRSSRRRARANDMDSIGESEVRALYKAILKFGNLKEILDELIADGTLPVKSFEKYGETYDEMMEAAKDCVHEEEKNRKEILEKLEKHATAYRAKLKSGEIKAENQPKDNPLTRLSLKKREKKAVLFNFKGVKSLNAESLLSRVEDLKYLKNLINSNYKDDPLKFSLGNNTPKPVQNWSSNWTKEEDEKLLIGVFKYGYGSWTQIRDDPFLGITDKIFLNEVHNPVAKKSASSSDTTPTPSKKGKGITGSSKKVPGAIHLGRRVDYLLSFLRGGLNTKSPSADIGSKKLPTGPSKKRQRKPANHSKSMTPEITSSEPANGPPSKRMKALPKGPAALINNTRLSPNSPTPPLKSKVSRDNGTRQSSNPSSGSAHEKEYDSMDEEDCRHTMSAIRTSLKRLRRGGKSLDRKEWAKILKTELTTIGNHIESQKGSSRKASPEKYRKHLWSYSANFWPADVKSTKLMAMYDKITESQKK

Protein translocase subunit SecA (Escherichia coli (strain K12)), sequence (P10408 whole entry): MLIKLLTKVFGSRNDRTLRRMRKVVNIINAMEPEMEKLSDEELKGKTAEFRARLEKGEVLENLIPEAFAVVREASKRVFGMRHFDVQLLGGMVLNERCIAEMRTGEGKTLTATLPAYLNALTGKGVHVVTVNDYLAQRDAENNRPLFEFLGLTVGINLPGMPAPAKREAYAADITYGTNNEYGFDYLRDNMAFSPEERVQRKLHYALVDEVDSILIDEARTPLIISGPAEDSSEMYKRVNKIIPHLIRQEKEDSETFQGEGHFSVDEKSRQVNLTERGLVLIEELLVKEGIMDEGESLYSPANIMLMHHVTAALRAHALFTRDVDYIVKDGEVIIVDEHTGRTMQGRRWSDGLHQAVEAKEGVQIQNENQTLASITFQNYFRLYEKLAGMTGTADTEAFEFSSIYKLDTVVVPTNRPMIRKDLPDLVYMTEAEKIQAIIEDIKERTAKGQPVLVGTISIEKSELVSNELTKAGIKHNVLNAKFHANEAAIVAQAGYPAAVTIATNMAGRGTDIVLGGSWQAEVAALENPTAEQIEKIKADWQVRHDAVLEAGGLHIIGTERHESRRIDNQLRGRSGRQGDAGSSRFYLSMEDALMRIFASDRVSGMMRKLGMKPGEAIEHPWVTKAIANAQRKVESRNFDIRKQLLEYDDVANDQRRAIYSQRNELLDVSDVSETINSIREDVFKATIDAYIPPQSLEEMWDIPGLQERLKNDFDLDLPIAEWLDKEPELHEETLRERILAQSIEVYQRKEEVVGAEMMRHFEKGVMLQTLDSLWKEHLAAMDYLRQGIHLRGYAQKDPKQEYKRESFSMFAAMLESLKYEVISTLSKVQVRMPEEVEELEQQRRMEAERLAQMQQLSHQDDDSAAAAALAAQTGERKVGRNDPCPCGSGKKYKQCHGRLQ
Sialic acid-binding Ig-like lectin 9 (Homo sapiens), sequence (Q9Y336 whole entry): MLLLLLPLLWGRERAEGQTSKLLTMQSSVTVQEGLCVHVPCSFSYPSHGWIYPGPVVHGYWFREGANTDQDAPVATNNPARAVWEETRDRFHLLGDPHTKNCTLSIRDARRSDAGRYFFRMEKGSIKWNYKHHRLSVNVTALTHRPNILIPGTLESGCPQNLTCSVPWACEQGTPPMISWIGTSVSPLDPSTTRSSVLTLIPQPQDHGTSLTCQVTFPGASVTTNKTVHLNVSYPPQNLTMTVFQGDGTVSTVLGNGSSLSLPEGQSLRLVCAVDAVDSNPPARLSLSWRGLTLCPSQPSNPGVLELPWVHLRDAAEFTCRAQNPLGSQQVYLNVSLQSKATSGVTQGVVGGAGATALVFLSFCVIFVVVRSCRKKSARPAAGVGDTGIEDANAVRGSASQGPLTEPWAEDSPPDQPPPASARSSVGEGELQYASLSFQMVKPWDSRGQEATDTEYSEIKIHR

Regarding `Cc1nnc2n1CCN(C(C(=O)NC1CC1)c1ccccc1)C2` (stereo not given), the Percent Effect in test [1] is -3.46%; in test [2], 2.56%; in [3], 6.36%; with Trypanosoma cruzi, 3.47%; in [4] it was 3.69%; in test [5], 5.72%. Moreover, the Percent Effect in the test listed under Homo sapiens is 8.81%; in [6], 3.35%; in test [7], 13.2%; in [8] it was -2.99%.
With `Cc1ccc(C(O)CNCCn2cccn2)cc1C` (stereo not given), the Percent Effect was -4.43% in [1]; 2.67% in [2]; 5.78% in test [3]; 0.803% in the test with Trypanosoma cruzi; 1.33% in test [4]; 2.97% in test [5]. Moreover, the Percent Effect in the test filed under Homo sapiens was 4.85%; in test [6], 3.68%; in test [7], 7.69%; in test [8] it was -8.09%.
On to `O=C(c1ccc(F)cc1F)N1C[C@@H](O)[C@H](N2CCOCC2)C1`, for which the Percent Effect in [1] is -1.31%; in [2], 20%; in [3], -7.22%; in the test on Trypanosoma cruzi, -0.789%; in test [4], -3.1%; in test [5], 17.9%. In addition, the Percent Effect in the test filed under Homo sapiens was 2.56%; in [6], 1.06%; in test [7], 17.5%; in [8], -25.9%.
With `Cc1cnc(CN2CCCC(c3cc(C(F)(F)F)[nH]n3)C2)cn1` (stereo not given), the Percent Effect in test [1] is -4.31%; in test [2], 2.67%; in test [3] it was 2.93%; with Trypanosoma cruzi it was -2.21%; in [4], 3.55%; in [5] it was 2.97%. The Percent Effect is 10.5% in the test filed under Homo sapiens, 4.74% in test [6], 17.9% in test [7] and -4.75% in test [8].
Regarding `CC(C)NC(=O)CC1COC2(CCN(Cc3ccccc3)CC2)C1` (stereo not given), the Percent Effect is -1.47% in test [1]; 16.9% in test [2]; -1.95% in test [3]; -2.25% in the test with Trypanosoma cruzi; 2.28% in test [4]; 16.2% in [5]. The Percent Effect in the test filed under Homo sapiens was -3.75%; in test [6] it was 7.73%; in [7], 10%; in [8] it was -5.41%.
For the molecule `COCCc1noc(CN2CCCC2Cn2cc(C)cn2)n1` (stereo not given), the Percent Effect in [1] was -1.35%; in test [2] it was 8%; in [3], 1.3%; in the test on Trypanosoma cruzi it was 3.21%; in test [4] it was -7.98%; in [5], 3.31%. Also, the Percent Effect was -1.19% in the test filed under Homo sapiens, 0.526% in test [6], 7.69% in [7] and -7.63% in [8].
`COCCN1C(=O)CCC12CCN(C(=O)CC1CC1)CC2`: the Percent Effect is -0.652% in test [1]; -1.3% in test [2]; 0.0799% in [3]; -0.938% with Trypanosoma cruzi; 2.28% in [4]; 5.75% in test [5]. In addition, the Percent Effect is 11.8% in the test filed under Homo sapiens, -0.966% in test [6], -15% in test [7] and 0.945% in [8].
Regarding `CC(C)(C)c1nnc(CN2CCOC(Cn3cncn3)C2)o1` (stereo not given), the Percent Effect in [1] was -3.4%; in [2], 17.9%; in [3] it was 1.77%; with Trypanosoma cruzi it was 9.67%; in test [4], -6.56%; in [5], 4.18%. Also, the Percent Effect was 8.6% in the test filed under Homo sapiens, 4.31% in [6], 18.1% in [7] and -4.15% in [8].
Consider `c1ccc(CN2CCOCC3(CCN(C4CCOCC4)C3)C2)cc1` (stereo not given), for which the Percent Effect in test [1] is -5.53%; in [2], 6.49%; in [3], -8.07%; in the test with Trypanosoma cruzi, -4.58%; in test [4], -3.24%; in test [5] it was 22.9%. The Percent Effect in the test filed under Homo sapiens is 8.96%; in [6], 3.68%; in test [7] it was 10.3%; in test [8] it was -0.0594%.
`CC(=O)NC1CCCN(C(=O)NCc2cccnc2N(C)C)C1` (stereo not given): the Percent Effect in test [1] is -1.76%; in test [2], 16%; in test [3], 3.66%; with Trypanosoma cruzi, 0.402%; in [4], 6.65%; in [5], 11.4%. For the same molecule, the Percent Effect in the test filed under Homo sapiens is 11.5%; in test [6] it was 8.95%; in [7], 15.4%; in [8], -11.3%.
Turning to `COc1cccc(OC)c1CN1CCC2(CC(Nc3ccncn3)C2)C1` (stereo not given), the Percent Effect in test [1] is -0.631%; in test [2], 1.33%; in test [3], 2.05%; in the test with Trypanosoma cruzi, -4.93%; in [4], 1.77%; in [5] it was 3.61%. The Percent Effect was 11.6% in the test listed under Homo sapiens, 5.29% in [6], 5% in test [7] and -14% in [8].
As to `CN(CCNC(=O)c1scnc1Cl)c1ccccc1`, the Percent Effect was -1.49% in test [1]; 10.7% in test [2]; -1.26% in test [3]; -8.23% with Trypanosoma cruzi; 3.99% in [4]; 19.9% in [5]. For the same molecule, the Percent Effect in the test filed under Homo sapiens was 20%; in test [6] it was 1.58%; in test [7], 10.3%; in [8], -6.98%.
